About 79,000 compounds went through this panel and 15% of them were active in at least one assay; those are over-represented in the sample as a whole. Values without a mark were called inactive. Calls of active or inactive are those of the source. Rule as the data show it: active = growth inhibition above about 70%; inactive = the rest.

A short description of assay [1]: NCI Yeast Anticancer Drug Screen. Data for the rad50 strain (AID 155).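 Also: 0% = growth of vehicle-only cultures of the same strain.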 Particulars: S. cerevisiae rad50 strain growth inhibition; at 50.0 µM; hits give high values. In a few lines: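 Cells are treated with compound, grown, and their growth is then scored against vehicle-only cultures of the same repair-deficient yeast strain.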
A short description of assay [2]: NCI Yeast Anticancer Drug Screen. Data for the mec2-1 strain (AID 157). Particulars: S. cerevisiae mec2-1 strain, at 50.0 µM, hits give high values. In a few lines: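 Compounds were applied to mec2-1 yeast cells. Their growth was then compared with that of vehicle-treated cultures to give growth inhibition.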
Assay [3] can be described thus: NCI Yeast Anticancer Drug Screen. Data for the sgs1 mgt1 strain (AID 161).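 Also: 0% = growth of cultures given vehicle only.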 Conditions: S. cerevisiae sgs1 mgt1 strain, at 50.0 µM, hits give high values. Summed up: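 This yeast growth screen uses a strain with defined DNA-repair lesions; compound-treated growth is compared with vehicle-treated growth.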
Assay [4] in a line: NCI Yeast Anticancer Drug Screen. Data for the cln2 rad14 strain (AID 165).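 Also: 0% = growth equal to vehicle treated cultures.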 Particulars: S. cerevisiae cln2 rad14 strain, at 50.0 µM, hits give high values. Summed up:
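Strain: cln2 rad14 yeast, altered in cell cycle control and DNA damage repair. Read-out: growth inhibition vs vehicle.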

Assay [5] can be described thus: NCI Yeast Anticancer Drug Screen. Data for the bub3 strain (AID 167). Conditions: S. cerevisiae bub3 mutant strain, at 50.0 µM, hits give high values. In a few lines:
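Part of a panel of yeast mutants defective in DNA damage repair or cell cycle regulation. Each strain is grown with compound, and inhibition is calculated relative to solvent-treated cultures.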

The nature of assay [6]: NCI Yeast Anticancer Drug Screen. Data for the mlh1 rad18 strain (AID 175). Conditions: S. cerevisiae mlh1 rad18 strain growth inhibition; at 50.0 µM; hits give high values. In a few lines: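 A repair-deficient yeast strain is exposed to test compound, and growth is scored relative to vehicle-treated controls.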

Regarding `O=c1[nH]c(=O)c2nc[nH]c(=O)c2[nH]1`, the growth inhibition is -8.55% in assay [1]; -8.45% in assay [2]; -4.2% in assay [3]; -3.55% in assay [4]; -11.6% in assay [5]; -13.2% in assay [6].
Take `O=CC(O)CO` (centres undefined): the growth inhibition in assay [1] was 10.4%; in assay [2] it was 9.5%; in assay [3], 11.9%; in assay [4], 3.95%; in assay [5] it was 8.65%; in assay [6], -5.2%.
For `O/N=C/c1cccc[n+]1Cc1ccccc1`, the growth inhibition in assay [1] was -4%; in assay [2], 6.3%; in assay [3] it was 0.95%; in assay [4], -23.9%; in assay [5], 4.85%; in assay [6], 1.25%.
As to `NC(=O)c1n[nH]c(C2OC(CO)C(O)C2O)n1` (centres undefined), the growth inhibition was -1.5% in assay [1]; -6.8% in assay [2]; 0.9% in assay [3]; -15.7% in assay [4]; 5.75% in assay [5]; -7.5% in assay [6].
For the compound `COc1ccc(-c2cc(-c3ccc(OC)cc3)cc(-c3ccc(OC)cc3)c2)cc1`, the growth inhibition in assay [1] was -19.5%; in assay [2], -22.8%; in assay [3] it was -14.9%; in assay [4], -27.8%; in assay [5] it was -14%; in assay [6], -16.6%.
Take `CCCCCCC(=O)CC1(C(=O)OC)NC(=S)NC(=O)C1C#N` (centres undefined): the growth inhibition in assay [1] is 18.1%; in assay [2], 6.85%; in assay [3], -1.55%; in assay [4], -0.75%; in assay [5], -9.55%; in assay [6], 15.8%.
For `O=c1nc(Oc2ccccc2)nc2ccc(Cl)nn12`, the growth inhibition is 3.4% in assay [1]; 31.4% in assay [2]; 6.95% in assay [3]; 5.7% in assay [4]; 40.9% in assay [5]; 3.1% in assay [6].
With `Cc1ccc(/C=C/C(=O)C(C)(C)CN2CCCCC2)cc1`, the growth inhibition in assay [1] was 35.6%; in assay [2], -9.05%; in assay [3], 25.1%; in assay [4] it was 14.3%; in assay [5], 10%; in assay [6], 17.9%.
Turning to `COc1cc2c(cc1OC)C1c3ccccc3CCCN1CC2` (centres undefined), the growth inhibition in assay [1] is -40.4%; in assay [2], -4.5%; in assay [3], -57.5%; in assay [4] it was 0.55%; in assay [5], -23.6%; in assay [6], -27%.
On to `CNS(=O)(=O)c1ccc(Cl)cc1`, for which the growth inhibition is 29.9% in assay [1]; 11.7% in assay [2]; 13.9% in assay [3]; 13.3% in assay [4]; 5.9% in assay [5]; 20.1% in assay [6].
For the compound `CC12CCC(C/C1=N\O)C2(C)CBr` (centres undefined), the growth inhibition in assay [1] is 13.4%; in assay [2], -2.15%; in assay [3], -4.35%; in assay [4], -1.1%; in assay [5], -2.3%; in assay [6] it was 5.1%.
With `N#Cc1sc2c(c1O)c(=O)n(-c1ccccc1)c(=S)n2-c1ccccc1`, the growth inhibition in assay [1] is -40.9%; in assay [2], -36.9%; in assay [3] it was -37.3%; in assay [4], -23.1%; in assay [5], -54.9%; in assay [6] it was -47.8%.
As for `O=c1[nH]cnc2c1cnn2-c1ccccc1`, the growth inhibition in assay [1] is 17.1%; in assay [2], 5.3%; in assay [3], 9.7%; in assay [4] it was 3.85%; in assay [5] it was -2.05%; in assay [6], 22.4%.
As to `O=c1[nH]c(=O)n(C2OC(CO)C(O)C2O)cc1Oc1ccccc1` (centres undefined), the growth inhibition in assay [1] is 7.8%; in assay [2], 2.9%; in assay [3] it was 4.2%; in assay [4], 12.4%; in assay [5] it was -0.4%; in assay [6] it was -13.8%.
As to `O=C(NCc1cccc2ccccc12)Nc1ccccc1Cl`, the growth inhibition in assay [1] is 4.9%; in assay [2] it was 36.1%; in assay [3], 10.3%; in assay [4], -6.55%; in assay [5] it was 27%; in assay [6], 30%.
In the case of `O=C(O)CCSCCCCCCCCCCCCSCCC(=O)O`, the growth inhibition was 16.5% in assay [1]; 18.9% in assay [2]; 18.4% in assay [3]; 18.8% in assay [4]; -3.65% in assay [5]; 25.8% in assay [6].
In the case of `CO[C@@H]1C[C@H]2[C@@H]3CC[C@H]([C@H](C)COC(C)=O)[C@@]3(C)CC[C@@H]2[C@@]2(C)CC[C@H]3C[C@]312`, the growth inhibition in assay [1] is -4.65%; in assay [2], 5.8%; in assay [3] it was 1.55%; in assay [4], -9.65%; in assay [5], -1.6%; in assay [6] it was 5.4%.
With `Cn1ncc2c(=O)[nH]c(NCCO)nc21`, the growth inhibition was 3.3% in assay [1]; 1.25% in assay [2]; 0.9% in assay [3]; -16.9% in assay [4]; 8.7% in assay [5]; 0.4% in assay [6].
Turning to `Cc1ccc(S(=O)(=O)OCC(c2ccc(Cl)cc2)c2ccccc2Cl)cc1` (centres undefined), the growth inhibition was 14.6% in assay [1]; 1.9% in assay [2]; 3.6% in assay [3]; 11.4% in assay [4]; -1.15% in assay [5]; 1.85% in assay [6].
For the compound `O=C(N/N=C/c1ccc(Cl)cc1)c1ccccc1NC(=O)C1CC1`, the growth inhibition is -3.85% in assay [1]; -14.2% in assay [2]; 28% in assay [3]; -23.6% in assay [4]; 11.8% in assay [5]; 33.2% in assay [6].
For `CCCc1c(Cl)nc(Cl)nc1Cl`, the growth inhibition was -8.75% in assay [1]; 26.8% in assay [2]; 11.8% in assay [3]; -54.8% in assay [4]; 5.2% in assay [5]; -22.4% in assay [6].
Turning to `CC(C)(C)OC(=O)CC1(C)NC(C(=O)O)C(C)(C)S1` (centres undefined), the growth inhibition in assay [1] is 13.3%; in assay [2], -0.65%; in assay [3], -10.9%; in assay [4], -9.75%; in assay [5], 14.8%; in assay [6], 10.8%.
For `COc1ccc(C2=C/C(=C/c3ccc(N(CCC#N)CCC#N)cc3)C(=O)O2)cc1`, the growth inhibition was -75.2% in assay [1]; -6.2% in assay [2]; -16.4% in assay [3]; -18.2% in assay [4]; -3.05% in assay [5]; -22.8% in assay [6].
On to `O=C(O)Cc1cc(Cl)ccc1Cl`, for which the growth inhibition is -4% in assay [1]; 8.85% in assay [2]; 8.7% in assay [3]; -2.55% in assay [4]; -1.2% in assay [5]; -9.05% in assay [6].
With `O=C(O)CC(O)C(F)(F)F` (centres undefined), the growth inhibition in assay [1] is 17.4%; in assay [2] it was 0.45%; in assay [3] it was 1.95%; in assay [4], 8.65%; in assay [5] it was 5.3%; in assay [6] it was 26.5%.
As to `O=C1C2=C(CCCC2)Nc2cccc3ncn1c23`, the growth inhibition was -25.9% in assay [1]; -39% in assay [2]; -56.8% in assay [3]; -20.4% in assay [4]; -38.4% in assay [5]; -40.2% in assay [6].
As for `O=C(NC(CO)C(=O)O)c1ccccc1` (centres undefined), the growth inhibition in assay [1] is 6.65%; in assay [2] it was -14.2%; in assay [3], -14.5%; in assay [4], -44.5%; in assay [5] it was -18.9%; in assay [6], -12.9%.
Consider `C=CCNC(=O)N(CCC)CCCCC(NC(C)=O)C(=O)NCc1ccccc1` (centres undefined), for which the growth inhibition in assay [1] was 11.5%; in assay [2] it was 7.5%; in assay [3] it was -8.4%; in assay [4] it was 18.6%; in assay [5], 8.75%; in assay [6], 4.35%.
For `O=c1[nH]cc([N+](=O)[O-])c(=O)[nH]1`, the growth inhibition in assay [1] was 14.3%; in assay [2] it was 13.1%; in assay [3] it was 8.25%; in assay [4], 14.7%; in assay [5] it was 16.9%; in assay [6], 11.2%.
With `O=C(O)C1=C(c2ccccc2)C=C(c2ccccc2)C1`, the growth inhibition was 0% in assay [1]; 0.2% in assay [2]; 12.8% in assay [3]; -33% in assay [4]; 48% in assay [5]; 28.9% in assay [6].
On to `CC(=O)OCC1OC(Sc2cccc3ccccc23)C(OC(C)=O)C(OC(C)=O)C1OC(C)=O` (centres undefined), for which the growth inhibition in assay [1] was -16.8%; in assay [2] it was -5.8%; in assay [3], -4.75%; in assay [4], -20.8%; in assay [5] it was 0%; in assay [6], 3.4%.
For `CCCSc1ccc2c3c(cccc13)C(=O)OC2=O`, the growth inhibition in assay [1] is 47.5%; in assay [2], 42.9%; in assay [3] it was 46%; in assay [4] it was 45.6%; in assay [5], 57.7%; in assay [6] it was 27.5%.
Consider `Cn1c(O)c2c(c1O)C(=Nc1ccccc1)c1ccccc1C2=O`, for which the growth inhibition was 89.2% (active) in assay [1]; 98.5% (active) in assay [2]; 93% (active) in assay [3]; 94.2% (active) in assay [4]; 98.6% (active) in assay [5]; 97.9% (active) in assay [6].
`O=C1OC2=C(CCCC2)C(N2CCCCC2)C12SCCCS2` (centres undefined): the growth inhibition in assay [1] is 3.65%; in assay [2] it was 14.4%; in assay [3] it was -6.75%; in assay [4], 11.4%; in assay [5] it was 5%; in assay [6] it was 2.55%.
Consider `COc1ccc(CCNC(=O)Cc2ccccc2CCO)cc1OC`, for which the growth inhibition in assay [1] was 13.9%; in assay [2], -6.85%; in assay [3], -29.5%; in assay [4] it was -3.75%; in assay [5], -43.9%; in assay [6] it was -20.1%.
In the case of `CN(c1ccc(Br)cc1)c1nc(N)nc(N)c1N=O`, the growth inhibition in assay [1] was 16.4%; in assay [2] it was -10.6%; in assay [3], 5.05%; in assay [4] it was -98.6%; in assay [5], 5.2%; in assay [6], -1.8%.
As to `Cc1cccc(NC(=O)OCCOC(=O)Nc2cccc(C)n2)n1`, the growth inhibition was -15.1% in assay [1]; -11.6% in assay [2]; -19.4% in assay [3]; -9.25% in assay [4]; -11.1% in assay [5]; -1.15% in assay [6].
On to `O=C1CSC(c2cccc(F)c2)N1CCN1C(=O)CSC1c1cccc(F)c1` (centres undefined), for which the growth inhibition in assay [1] was 27.7%; in assay [2] it was 16.7%; in assay [3], 9.65%; in assay [4] it was 20.6%; in assay [5], 2.4%; in assay [6], -7.5%.
`CCOC(=O)c1c(C)c2c(n1C)CC/C(=C\N1CCOCC1)C2=O`: the growth inhibition in assay [1] is 11.3%; in assay [2], 13.1%; in assay [3], 13.6%; in assay [4] it was -13.8%; in assay [5], 14.5%; in assay [6], 15.2%.

These data come from PubChem BioAssay (NCI).
